# MEKK2 WT-MEK5 – raises or lowers MEK5 binding to wildtype human MEKK2 PB1 domain | actives 1.1% (n = 290,000) | AID 1531 | binding response (% of control), % at 10 µM | bead flow cytometry, Alexa488-MEK5 binding to MEKK2 WT; actives lie on both sides | Q9Y2U5; in the data active = binding response below about 67% or above about 130%; inconclusive = no clear call, values can overlap the other calls; inactive = in between
# MEKK2 mut-MEK5 – signal of MEK5 binding to mutant human MEKK2 PB1 domain; bead flow cytometry, Alexa488-MEK5 binding to MEKK2 mutant; percent response, % at 10 µM; actives 0.35% (n = 290,000); in the data active = percent response above about 24%, passing the limit was not always enough
# UBC13 inh – human UBC13 polyubiquitination inhibition | P61088 | UBC13 polyubiquitin chain formation, TR-FRET | inhibition, % at 20 µM | actives 0.47% (n = 330,000); in the data active = inhibition above about 45%, passing the limit was not always enough; inconclusive = no clear call, values can overlap the other calls
# MEKK3 PB1 HTS – MEKK3-MEK5 PB1 interaction, increase or decrease. Q99759. bead-based flow cytometry, Alexa488-MEK5 binding to MEKK3; actives lie on both sides; 0 = blocked by unlabeled MEK5, 100 = vehicle. actives 1.4% (n = 290,000). binding response (% of control), % at 10 µM;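 active = binding response more than 3 SD above or below the average of its plate-row segment, actives on both sides; inconclusive = wells at one plate position flagged as instrument error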;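 note: Alexa488 bead fluorescence after subtracting the streptavidin-only scavenger bead signal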
# Target sequence (Q99759 whole entry, looked up): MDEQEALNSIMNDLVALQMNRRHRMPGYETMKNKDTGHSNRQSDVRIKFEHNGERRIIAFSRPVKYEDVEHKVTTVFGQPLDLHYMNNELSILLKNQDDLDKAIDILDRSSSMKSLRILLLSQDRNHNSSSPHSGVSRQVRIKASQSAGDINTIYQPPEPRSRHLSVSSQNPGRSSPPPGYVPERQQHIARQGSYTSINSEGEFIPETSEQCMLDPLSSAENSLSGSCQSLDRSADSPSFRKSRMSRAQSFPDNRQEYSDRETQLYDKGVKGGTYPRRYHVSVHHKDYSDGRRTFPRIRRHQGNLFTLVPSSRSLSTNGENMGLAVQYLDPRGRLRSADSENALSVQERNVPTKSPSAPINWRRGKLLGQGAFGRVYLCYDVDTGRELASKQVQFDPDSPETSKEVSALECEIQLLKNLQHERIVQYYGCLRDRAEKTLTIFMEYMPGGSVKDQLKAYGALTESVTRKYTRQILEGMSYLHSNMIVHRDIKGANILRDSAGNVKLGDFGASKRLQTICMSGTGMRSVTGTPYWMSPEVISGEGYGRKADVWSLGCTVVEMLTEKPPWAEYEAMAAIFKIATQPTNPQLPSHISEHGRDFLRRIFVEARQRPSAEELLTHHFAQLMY
# Casp3 UBC13 ctr – caspase-3 inhibition (UBC13 counter-screen). Recombinant caspase-3, Caspase-Glo 3/7 luminescence, 60 min. actives 4% (n = 1,400). AID 488856. inhibition, % at 20 µM. shares compounds with UBC13 inh;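 active = mean inhibition across replicates above about 26%, limit read from the data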;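 note: plate controls were DMSO with caspase-3 for no effect and DMSO wells lacking enzyme for full effect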
# UBC13 confirm – human UBC13 polyubiquitin inhibition, confirmed. shares compounds with UBC13 inh. UBC13 polyubiquitination, TR-FRET, biochemical. inhibition, % at 10 µM. actives 68% (n = 1,400). AID 488859; in the data active = inhibition above about 45%; inconclusive = no clear call, values can overlap the other calls
# The depositor's hits bear a star; ? = inconclusive; . = not tested or not shown. An excerpt weighted towards active compounds, which were near 2.3% of everything screened.
SMILES,MEKK2 WT-MEK5,MEKK2 mut-MEK5,UBC13 inh,MEKK3 PB1 HTS,Casp3 UBC13 ctr,UBC13 confirm
CCCCN(CC)C(=O)Cc1ccccc1OC,107,14,-3,107,.,.
COc1cccc(CCNC(=O)c2cc(COc3c(F)cccc3F)on2)c1,95,-11,-2,95,.,.
CCOc1ccc(NC(=S)N=Nc2c(O)[nH]c3ccccc23)cc1,86,-14,61*,84,3,77*
O=C(NCCCN1CCN(c2cccc(Cl)c2)CC1)c1ccc(N2CCCC2=O)cc1,111,7,12,98,.,.
CCCCNC(=S)N=Nc1c(O)[nH]c2ccccc12,95,-2,85*,96,2,102*
Cc1cccc(N2CCN(c3ccc4cc(S(=O)(=O)N5CCCCC5)ccc4n3)CC2)c1C,95,-2,52*,99,-1,?
CCCCn1c(SCC(=O)Nc2cc(C)[nH]n2)nc2ccsc2c1=O,96,0,50*,99,-2,53*
CCN(CC)CCNC(=O)c1cc2c(=O)n(CC)c3ccccc3c2s1,111,6,57*,103,0,62*
Fc1ccc(Nc2nc(NCc3ccco3)c3ccccc3n2)cc1,133,7,54*,102,1,74*
COC(C)c1oc2c(C)c3oc(=O)cc(C)c3cc2c1C (centres undefined),.,.,9,.,.,.
Cc1ccc(NC(=S)NNC(=O)c2nnn(-c3ccccc3)c2C)cc1,94,-2,45*,95,3,48*
CC1CCN(CCCOc2ccc(Cl)cc2Br)CC1,86,-12,8,97,.,.
CC(C)(C)c1cc(C(=O)N/N=C/c2ccccn2)n[nH]1,103,1,62*,106,-2,-10
COc1cc(C#Cc2c(-c3cncn3C)n(C)c3ccc(Br)cc23)cc(OC)c1,.,.,46*,.,-3,37
Cc1ccc(C(=O)Nc2cccc(C(F)(F)F)c2)cc1NC(=O)c1c[nH]c2cc(C(F)(F)F)ccc2c1=O,.,.,-25,.,.,.
CN(C)Cc1c(O)ccc2[nH]cnc12,89,-11,1,80,.,.
CCc1ccc(N(C(=O)c2snc(C(N)=O)c2N)C(C(=O)NCC2CCCO2)c2ccco2)cc1 (centres undefined),97,-4,61*,99,1,59*
COC(=O)c1c(-c2ccc(OC)cc2)oc2ccc(-c3cc(OC)c(OC)c(OC)c3)cc12,113,6,52*,116,-1,?
COc1ccc2nc(C)cc(C(=O)O)c2c1,105,7,6,106,.,.
C#CCOCCOCCOCCNc1nc(N2CCN(C(=O)[C@H](Cc3ccc(O)cc3)n3cc([C@@H](N)C(C)CC)nn3)CC2)nc(N2CCN(C(=O)[C@H](CCCCN)n3cc([C@@H](N)CC(C)C)nn3)CC2)n1 (some centres undefined),137,19,58*,101,-2,50*
CCCCNC(=O)C1CCCN(S(=O)(=O)c2c(C)noc2/C=C/c2cccs2)C1 (centres undefined),93,-5,-3,95,.,.
NS(=O)(=O)c1ccc(CCNC(=O)c2ccc(Cl)s2)cc1,115,10,3,106,.,.
Cc1ccc(CNC(=O)CSc2nc3ccsc3c(=O)n2Cc2ccc(C(=O)O)cc2)cc1,82,-9,56*,82,6,64*
COc1ccc(C2CC(=O)c3cnc(N4CCc5ccccc54)nc3C2)cc1OC (centres undefined),103,1,60*,103,2,?
COc1ccc(C(=O)OCC(=O)Nc2ccc(OC)c(S(=O)(=O)N3CCCCC3)c2)cc1[N+](=O)[O-],.,.,-7,.,.,.
SMILES,MEKK2 WT-MEK5,MEKK2 mut-MEK5,UBC13 inh,MEKK3 PB1 HTS,Casp3 UBC13 ctr,UBC13 confirm
CCN(Cc1ccccc1)C(=O)c1nn(-c2ccc(OC)cc2)c(=O)c2c1c1ccccc1n2C,91,-4,45*,102,-2,?
CCc1ccc(C2CC(c3ccc(F)cc3)Nc3nc(N)nn32)cc1 (centres undefined),99,-2,49*,100,-1,7
On1c(-c2ccccc2Cl)nc2ncccc21,101,4,-3,101,.,.
CCCCn1c(=O)[nH]c(=O)c2c1nc(-c1ccc(C#N)cc1)n2C1CCCC1,.,.,78*,.,-4,68*
O=C(NCCN1CCN(c2ccccc2)CC1)C1CCN(S(=O)(=O)c2cccc3nsnc23)CC1,108,9,7,106,.,.
CCC(=O)NC(c1ccco1)c1cc(Cl)c2cccnc2c1O (centres undefined),95,0,-22,100,.,.
Cc1ccc(N(C(=O)c2snc(C(N)=O)c2N)C(C(=O)NC2CCCC2)c2ccco2)cc1 (centres undefined),95,-7,80*,100,-4,92*
CCOC(=O)N1CCN(C(=O)c2ccc3c(c2)N(Cc2ccccc2)CCS3)CC1,96,0,46*,99,-2,44
CC(C)Cn1cc(Cl)c(=O)n(CC(C)C)c1=O,102,1,0,105,.,.
O=C(Nc1cccc(C2=NCCN2)c1)Nc1cccc(C2=NCCN2)c1,.,.,97*,.,-4,104*
Cc1nc(Cl)sc1C(=O)Nc1cccc2ccccc12,96,-2,-2,95,.,.
CC(C)N1CCc2c(sc(NC(=O)c3cc(-c4cccs4)nc4ccccc34)c2C(N)=O)C1,121,13,54*,108,-4,49*
CC(=O)OCC(=O)Nc1ccccc1OC(F)F,96,-7,-2,101,.,.
Cn1c(=O)cc(SCC(=O)N2CCN(C3CCCCC3)CC2)c2ccccc21,.,.,66*,.,-2,?
C/C=C(\C)C(=O)NCCN1C2=NC[C@@H](Cc3ccccc3)N2C[C@@H]1Cc1ccc(OC)cc1,133,6,31,91,.,.
O=C(c1ccc2c(=O)n3c(nc2c1)CCCCC3)N1CCN(c2cccc(Cl)c2)CC1,107,8,-4,104,.,.
O=c1[nH]c(SCc2nc3ccccc3n2Cc2ccccc2)nc2ccccc12,97,-4,6,93,.,.
O=C(Nc1ccc(C(=O)NCCCN2CCN(c3ccc(F)cc3)CC2)cc1)C1=CSCCO1,126,9,65*,103,-1,97*
Cc1ccc(SCC(=O)NC(=O)NC2CCCC2)c(C)c1,.,.,5,.,.,.
c1ccc2c(C3CCO3)cccc2c1 (centres undefined),.,.,5,.,.,.
Cc1c(CCOC(=O)c2ccc(Cl)cc2Cl)sc[n+]1CC(=O)c1ccc(Br)cc1,.,.,67*,.,1,67*
COc1ccc(N(C(=O)c2snc(C(N)=O)c2N)C(C(=O)NC2CCCC2)c2ccc3ncccc3c2)cc1 (centres undefined),96,-1,48*,100,-1,48*

# Source: PubChem BioAssay
